Abeta rescue = A-beta toxicity reversal in yeast; yeast expressing A-beta42, growth rescue, OD600, 48 h; response scale: 0% DMSO, 100% iron-clioquinol control; Potency, µM (titrated, usually from 46.1 µM), usual class: activators; actives 0.063% (n = 410,000); further: nearly all actives have a fitted effect of over 55% in size
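Yeast growth medium received pinned compounds, then yeast cells expressing toxic A-beta were added; plates incubated at 30 C for 48 hr. Growth read as absorbance at 600 nm, normalized to DMSO and equimolar FeCl3 plus clioquinol controls.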
TDP-43 yeast inh = TDP-43 toxicity inhibition in yeast | TDP-43 expressing yeast growth rescue, BacTiter-Glo, 24 h | Potency, µM (doses to about 46.1 µM), for the others: at the top dose growth rescue (activation), hits mostly activators | actives 1.8% (n = 410,000); further: % of control where 0% means no effect; nearly all actives have a fitted effect of over 50% in size
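Growth rescue of TDP-43-toxic yeast measured as ATP luminescence (BacTiter-Glo). Cells grown to mid-log in raffinose, induced in galactose at OD600=0.02, exposed to compound 24 hr at 30 deg C.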
aSyn rescue = rescues yeast growth from alpha-synuclein toxicity; AID 652106; actives 0.14% (n = 370,000); Potency, µM (titrated, usually from 46.1 µM), for inactives: at the highest dose growth rescue (activation), hits mostly activators; Yeast expressing alpha-synuclein, growth rescue, BacTiter-Glo, 24 h; further: % of control where 0% means no effect; nearly all actives have a fitted effect of over 65% in size
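Screening used galactose-induced yeast with toxic alpha-synuclein levels, exposed to compound for 24 hr at 30 deg C. Cell growth, read with BacTiter-Glo luminescence, gave the measured signal.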
Chronic BCR inh = blocks chronic active B-cell receptor signaling | ABC-DLBCL IkBa-CBG/CBR reporter, luminescence ratio, 4 h | Potency, µM (top dose mostly 46.1 µM), for the others: at the highest dose activity change, negative = inhibition, actives largely listed as inhibitors | actives 0.05% (n = 340,000) | AID 493014; active means well fitted inhibition curve with a large enough effect in the signal ratio, with a control signal flat, not every such curve was filed as active; inconclusive means small, poorly fitted or top-dose-only effect, or effect the other way, or a change in a side signal; the % refers to the signal ratio;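 further: plate controls were basal doxycycline-induced cells for no effect and cells given 10 µM MG132 for full effect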
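TMD8 human ABC-DLBCL cells with doxycycline-inducible IκBα–green luciferase fusion and unfused red luciferase, in 0.5% FBS medium; compounds up to 46 uM, 4 h at 37C. Green/red luminescence ratio, filter-overlap corrected, fitted to concentration-response curves.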
uPA surface inh = blocks generation of uPA at the cell surface. AID 540303. actives 0.31% (n = 330,000). Potency, µM (series often up to 38.3 µM), for the others: top-dose activity change, negative = inhibition, actives largely listed as inhibitors. cell surface uPA generation assay, qHTS; active means well fitted inhibition curve with a large enough effect; inconclusive means small, poorly fitted or top-dose-only effect; inactive means no such curve, though single readings can be large or run the other way; tested in mouse RAW 264.7 cells; further: on the % scale 0 is the no-effect control and ±100 the full control effect; nearly all actives have a fitted effect of over 55% in size
FUS suppressor = rescues growth of FUS-expressing yeast; S. cerevisiae FUS-expressing, growth rescue, OD600, 24 h; Potency, µM (titrated, usually from 76.6 µM), actives largely listed as activators; actives 0.24% (n = 390,000); AID 1347120;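 further: plate controls were DMSO vehicle for no effect and reference control for full effect; nearly all actives have a fitted effect of over 55% in size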
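FUS-expressing yeast, raffinose-pregrown, induced in 2% galactose minimal medium at OD 0.005; compounds in a dilution series, 24hr at 30C. Growth restoration read as absorbance at 600 nm. CP55940 positive control, DMSO negative.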
Starred values were filed as active, the others as inactive; i = inactive; ? = inconclusive; nt = no result given; [ ] = dose if it differs, or a comment. An excerpt weighted towards active compounds, which were near 2.3% of everything screened. Unless noted, the call rests on the fitted dose curve; in most records, active means well fitted curve in the direction sought with a large enough effect; inconclusive means small, poorly fitted or top-dose-only effect, or another doubt; inactive means no such curve, though single readings can be large; an effect the other way counts as inactive or inconclusive. Potency means the concentration at half of the fitted maximal effect.

SMILES | Abeta rescue | TDP-43 yeast inh | aSyn rescue | Chronic BCR inh | uPA surface inh | FUS suppressor
O=C(/C=C/c1ccccc1)Nc1nc2n(n1)C(c1ccc(Cl)cc1)C=C(c1ccccc1)N2 (stereo unspecified) | i | 17%[9.22 µM] | nt | nt | nt | i
Clc1cccc(Nc2ncnc3c2nc2n3CCCCC2)c1 | i | 16µM* | nt | nt | nt | i
CCc1ccccc1N1C(=O)N(Cc2cc(=O)n3ccccc3n2)c2ccccc2S1(=O)=O | i | 11µM* | nt | ? | nt | 32µM*
CC12CCC(=O)C=C1C(O)CC1C2CCC2(C)C1CCC2(O)C(=O)CO (stereo unspecified) | i | -10% | -8% | nt | 2% | i
Cc1ccc(NC(=O)CNC(=O)c2ccco2)c(Cl)c1 | i | 21% | 4% | 0% | -2% | i
N#C/C(=C\c1ccccc1)c1nc(-c2cc3c(ccc4ccccc43)oc2=O)cs1 | i | -6% | nt | nt | nt | i
COc1cc2c(cc1OC)/C(=C/c1ccc(Br)cc1)C(=O)OC2 | i | 13µM* | 16% | ? | -12% | ?
CN1C(=O)[C@@](O)(c2cn(C)c3ccccc23)c2ccccc21 | i | 3% | -1% | nt | nt | i
Cc1ccc(C(=O)N2CCC(C(=O)c3c(C)cc(C)cc3C)CC2)cc1 | i | 18µM* | 2% | 0% | 2% | ?
O=C(/C=C/c1ccccc1)CC(=O)c1ccccc1O | i | 2% | -6% | 14% | 8.9µM* | ?
CCN(CC)CCCN(C(=O)c1ccc(OC)cc1)c1nc(-c2ccc(OC)cc2)cs1 | i | 8% | -1% | ? | -8% | i
Cc1ccc(S(=O)(=O)N2CCOCC2)cc1NC(=O)COC(=O)/C=C/c1ccc(F)cc1 | i | 30% | -1% | 4% | 6% | nt
COc1ccc2c(c1)CC/C2=N\OC(=O)c1cccc(C)c1 | i | 5µM* | -54% | ? | -6% | nt
C=C1CC(COc2cc(=O)oc3ccccc23)(c2ccccc2)OC1=O (stereo unspecified) | i | 7% | 18% | nt | 7% | nt
COc1ccc(Br)cc1C(=O)Nc1cccc(NC(=O)c2ccco2)c1 | i | 8.9µM* | 0% | ? | -4% | nt
OC[C@@H]1CN(Cc2ccc(Cl)cc2)C[C@H](n2cnc3c(N4CCN(c5ccccc5)CC4)ncnc32)O1 | i | 32µM* | ? | nt | nt | ?
CC(c1ccccc1)N1CCN(C(=O)CCl)CC1 (stereo unspecified) | i | 7% | 4% | ? | 8.9µM* | i
COc1ccc2nc(N(Cc3cccnc3)C(=O)COc3ccccc3)sc2c1 | i | 16µM* | nt | -19% | nt | i
O=C(NCCc1csc(-c2cccc(F)c2)n1)c1ccc(Br)o1 | i | 32µM* | nt | nt | nt | i
Cc1cc(N2CCCCC2)n2ncc(-c3ccc(Cl)cc3)c2n1 | i | 14µM* | -8% | ? | -8% | 11µM*
O=[N+]([O-])c1ccc2c(c1)/C(=N\O)c1ccccc1-2 | i | -3% | 0% | ? | -4% | i
O=c1onc(-c2ccc(Cl)cc2)n1Cc1ccc(F)cc1 | i | 18µM* | 3% | 5% | 2% | nt
CNS(=O)(=O)c1cc2c3c(cccc3c1)C(=O)NC2=O | i | -12% | -4% | 2% | 7.1µM* | i
Cc1ccc(-c2nc3ccccc3n3c(-c4ccccc4)c4c(=O)n(C)c(=O)n(C)c4c23)cc1 | i | 12% | nt | nt | nt | i
O=C(Cc1ccc(Cl)cc1)NNC(=S)NC(=O)c1cccs1 | ? | 28µM* | -28% | ? | 5% | i
SMILES | Abeta rescue | TDP-43 yeast inh | aSyn rescue | Chronic BCR inh | uPA surface inh | FUS suppressor
COC(=O)[C@]12C[C@H](CC(=O)N3CCN(C(=O)C4CC4)CC3)C(=O)N(Cc3cccc4ccccc34)C1=C[C@H](C1CCCC1)O[C@@H]2C | nt | nt | nt | nt | nt | 20µM*
COc1ccc(NC(=O)c2cccc(Oc3ccccc3)c2)cn1 | i | 11µM* | 10% | ? | -1% | i
Cc1cc(C)c(-c2csc(NC(=O)C3=COCCO3)n2)c(C)c1 | i | ? | -4% | -19% | -7% | i
Cc1ccccc1-n1nc(C(=O)O)cc1-c1ccccc1 | i | -16% | 4% | ? | nt | i
COc1ccc(C2=NOC(Cn3nc(C(=O)NCc4cccs4)cc3-c3ccccc3)C2)cc1 (stereo unspecified) | i | ? | 1% | 4% | 13% | i
O=C(COc1ccc(Cl)cc1)NCc1ccc(F)cc1 | i | 11µM* | 3% | 3% | 0% | i
COCc1cc(OC)nc(-c2csc(C)n2)n1 | 16µM* | 24% | 4% | ? | 3% | i
COc1ccc(C(NC(=O)C(C)C)c2c(O)ccc3ccccc23)cc1 (stereo unspecified) | i | 7% | -2% | -3% | ? | i
Cc1cc(C)nc(SCc2nnc(SCc3ccccc3Cl)o2)n1 | i | 16µM* | 18% | ? | 0% | i
C=C(C)C(=O)N1CC2(CC(c3cccc(NC(=O)CC(c4ccccc4)c4ccccc4)c3)=NO2)C[C@H]1C(N)=O (stereo partly specified) | i | -12% | 11% | 1% | 7% | 32µM*
CC(=O)c1cccc(NC(=O)c2nc(-c3ccccc3)n(-c3ccccc3)n2)c1 | i | 0% | nt | nt | nt | i
COc1cc2oc(=O)ccc2cc1-c1c(OC)ccc2ccc(=O)oc12 | i | 3% | -6% | -2% | 8.9µM* | i
CSC[C@H]1CN(Cc2ccccc2)C(=O)[C@@H]1CC(=O)Nc1ccccc1 | i | ? | ? | nt | nt | i
CC(C)(C)NC(=O)C(c1ccccn1)N(C(=O)c1csnn1)C1CCCC1 (stereo unspecified) | i | -14% | -2% | -5% | 1% | i
COc1cc(NC(=O)c2cc(-c3cc(F)ccc3OC(C)C)n[nH]2)cc(OC)c1OC | i | 0% | 6% | nt | nt | i
Cc1cccc(Nc2nc(NCc3ccco3)nc(N3CCOCC3)n2)c1 | i | 13µM* | 13% | ? | -1% | i
Nc1ccc(Nc2ccccc2N)cc1 | i | -21% | -2% | 6% | nt | ?
Cc1onc(-c2c(Cl)cccc2Cl)c1/C(N)=N/OC(=O)C(C)(C)C | i | 18% | -15% | 18% | 9% | i
CC1CCN(CCCNC(=O)c2cc3c(s2)-c2ccccc2OC3)CC1 | i | -2% | 5% | 7% | 2% | i
Cc1ccc(/C=N/NC(=S)N2CCOCC2)cc1 | ? | 22µM* | 0% | ? | -1% | nt
CCOc1ccccc1NC(=O)NNC(=O)c1ccc2ccccc2c1 | i | 17% | 2% | ? | 5% | i
O=C(Nc1nc(-c2cc3ccccc3oc2=O)cs1)c1ccco1 | i | 3.5µM* | -8% | 10% | -1% | i
Cc1ccc(C(=O)O/N=C(\N)c2ccccn2)c(Cl)c1 | i | 13% | -41% | ? | ? | i
Cc1ccccc1Cc1c(C)nc2nc(SCC(=O)NCCc3ccc(Cl)cc3)nn2c1C | i | 32µM* | nt | nt | nt | i

Bioassay records: PubChem BioAssay, National Center for Advancing Translational Sciences (NCATS)
